Source: PubChem BioAssay (NCI)
This is part of a sample that, as a whole, favours compounds with a hit. Of some 79,000 tested, about 15% had one in any assay. Active and inactive are the calls of the source. No stated cut-off is given here; in the data, active means growth inhibition above about 70%; inactive means the rest.

Assay: NCI Yeast Anticancer Drug Screen. Data for the wt1 strain (AID 149);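 further: 0% = growth of vehicle-treated wt1 cultures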
Conditions: S. cerevisiae wt1 strain (SPY 50644) growth inhibition, hits give high values
Procedure: Growth inhibition of yeast strains with defined genetic alterations is measured as a screen for potential anti-cancer activity. Selected strains with alterations in DNA damage repair or cell cycle control were exposed to compounds and growth inhibition was measured relative to vehicle treated controls. The strain used in this assay is wt1

Measured: growth inhibition

[N-]=[N+]=NC1(c2ccccc2)C(=O)Nc2ccccc2C1=O (stereo not given)
inactive: at 1.2 µM -4% | at 3.7 µM -2% | at 11.0 µM -3% | at 33.0 µM 4% | at 100.0 µM 22%

CC(C)(CN1CCCCC1)C(=O)CC(SCCS(=O)(=O)O)c1ccccc1 (stereo not given)
inactive: at 1.2 µM -63% | at 3.7 µM 1% | at 11.0 µM 0% | at 33.0 µM 4% | at 100.0 µM 10%

CCCCCCCCN1COCC(COc2ccccc2C)OC1 (stereo not given)
inactive: at 1.2 µM -1% | at 3.7 µM -1% | at 11.0 µM 2% | at 33.0 µM 8%
active: at 100.0 µM 96%

O=C1CC(C(O)(C(F)(F)F)C(F)(F)Cl)CCC1C(O)(C(F)(F)F)C(F)(F)Cl (stereo not given)
inactive: at 1.2 µM 32% | at 3.7 µM 44% | at 11.0 µM 68%
active: at 33.0 µM 91% | at 100.0 µM 97%

O=c1[nH]c2c([N+](=O)[O-])cccc2c2ccccc12
active: at 100.0 µM 73%
inactive: at 1.2 µM -3% | at 3.7 µM -2% | at 11.0 µM -2% | at 33.0 µM 5%

Oc1ccc(C2(c3ccc(O)cc3)CCCC2)cc1
active: at 33.0 µM 98% | at 100.0 µM 98%
inactive: at 1.2 µM -41% | at 3.7 µM -21% | at 11.0 µM 10%

CC(=O)O[C@H]1CC[C@@]2(C)C(=CC[C@@H]3C2CC[C@]2(C)C(=O)NC(=O)CC32)C1 (stereo not given in full)
inactive: at 1.2 µM -17% | at 3.7 µM -7% | at 11.0 µM -21% | at 33.0 µM -17% | at 100.0 µM -21%

CC1=NN(C(=O)CC(=O)NC(=O)/C=C\c2ccccc2)C(=O)C1N=Nc1ccc([N+](=O)[O-])cc1 (stereo not given)
inactive: at 1.2 µM 2% | at 3.7 µM 4% | at 11.0 µM 20% | at 33.0 µM 35% | at 100.0 µM 34%
